A short description of assay [1]: ATG_CRE_CIS: Attagene CIS-FACTORIAL HepG2 Assay for human cAMP Responsive Element (CRE) binding protein 3 (AID 2282926). Particulars: HepG2 CRE cis-reporter, Attagene multiplexed mRNA; actives raise or lower the signal. The essentials:
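Induced reporter mRNA from a CRE cis element, measured in HepG2 among many multiplexed units at 24 h. Detection used RT-PCR plus capillary electrophoresis of fluorescent fragments; DMSO served as negative control.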

Assay [2] has as its target CCAAT/enhancer-binding protein beta (Homo sapiens) (UniProt P17676). The assay can be described thus: ATG_C_EBP_CIS: Attagene CIS-FACTORIAL HepG2 Assay for human CCAAT/Enhancer Binding Protein (C/EBP) beta (AID 2282927). Particulars: HepG2 Attagene cis-factorial transcription factor reporter; actives raise or lower the signal. The essentials: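 Following a 24 h incubation with test chemical, transfected HepG2 cells yielded RNA whose reporter transcripts were quantified by RT-PCR and fluorescent capillary electrophoresis, with DMSO serving as baseline for bidirectional fitting.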

Assay [3] can be described thus: ATG_CMV_CIS: Attagene CIS-FACTORIAL HepG2 Assay for human CMV (Internal Marker) (AID 2282928).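 Also: endpoint acts as a background internal control marker rather than a target.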 Particulars: HepG2 CMV promoter reporter, transcription factor profiling; actives raise or lower the signal. The essentials:
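Fluorescence intensity of RT-PCR-derived reporter fragments, resolved by capillary electrophoresis, gives the signal. HepG2 liver cells bearing transfected cis-element reporters were treated 24 h; activity in either direction was fit relative to DMSO-treated controls.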

A short description of assay [4]: ATG_DR4_LXR_CIS: Attagene CIS-FACTORIAL HepG2 Assay for human Liver X Receptor (LXR), DR4 submotif (AID 2282929). Particulars: HepG2 Attagene DR4 cis-reporter, mRNA transcription; actives raise or lower the signal. The essentials:
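HepG2 cells were transiently transfected with multiple cis-regulated reporter units and dosed for 24 hours. The DR4 reporter mRNA was quantified by RT-PCR, 6-FAM labelling and capillary electrophoresis. Bidirectional fits used DMSO as baseline.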

Assay [5] addresses Aryl hydrocarbon receptor (Homo sapiens) (UniProt P35869). The assay can be described thus: ATG_Ahr_CIS: Attagene CIS-FACTORIAL HepG2 Assay for human Aryl Hydrocarbon Receptor (Ahr) (AID 2282930). Particulars: HepG2 AhR cis-factorial reporter transcription; actives raise or lower the signal. Put shortly:
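Values derive from bidirectional fitting against DMSO negative control. Underlying signal: cis-element reporter mRNA in transiently transfected HepG2, harvested 24 h post-dose and measured by RT-PCR plus capillary electrophoresis.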

Assay [6] can be described thus: ATG_AP_1_CIS: Attagene CIS-FACTORIAL HepG2 Assay for human Activator Protein 1 (AP-1) (AID 2282931). Particulars: HepG2 Attagene cis-factorial AP-1 reporter mRNA; actives raise or lower the signal. Put shortly: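 HepG2 cells transiently transfected with cis-element-driven reporter transcription units, dosed for 24 hours. Reporter mRNA measured by RT-PCR, 6-FAM labelling, HpaI digestion and capillary electrophoresis. Bidirectional fitting against DMSO baseline.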

Assay [7] can be described thus: ATG_AP_2_CIS: Attagene CIS-FACTORIAL HepG2 Assay for human Activator Protein 2 (AP-2) (AID 2282932). Particulars: HepG2 AP-2 cis-reporter, Attagene transcription factor profiling; actives raise or lower the signal. Put shortly: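 Assay in transfected HepG2 with promoter-regulated reporters, 24 h incubation after dosing. Signal is reporter mRNA fluorescence (RT-PCR, capillary electrophoresis), analysed for both increases and decreases relative to DMSO controls.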

Assay [8] in a line: ATG_BRE_CIS: Attagene CIS-FACTORIAL HepG2 Assay for human Bone Morphogenetic Protein (BMP) Response Element (BRE) (AID 2282933). Particulars: HepG2 BMP response element reporter, Attagene transcription factor profiling; actives raise or lower the signal. Put shortly:
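Multiplexed cis-reporter assay, HepG2, 24 h exposure. mRNA from reporter units quantified via RT-PCR/CE; DMSO baseline; bidirectional curve fit.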

Assay [9] deals with Retinoic acid receptor alpha (Homo sapiens) (UniProt P10276). Description: ATG_DR5_RAR_CIS: Attagene CIS-FACTORIAL HepG2 Assay for human Retinoic Acid Receptor Alpha (RARE), DR5 submotif (AID 2282934).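 As to AC50: reporter responds to endogenous RAR alpha beta and gamma in HepG2 not RARA alone.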 Particulars: HepG2 Attagene cis-factorial RARE DR5 reporter, mRNA; actives raise or lower the signal. Put shortly:
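Endpoint fitted in both directions relative to DMSO as negative control. It reflects DR5 cis-element reporter mRNA induction in transiently transfected HepG2 cells, measured 24 h after dosing through RT-PCR and fluorescent capillary electrophoresis.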

The nature of assay [10]: ATG_E_Box_CIS: Attagene CIS-FACTORIAL HepG2 Assay for human Enhancer Box (E-box) (AID 2282936). Particulars: HepG2 E-box cis-reporter transcription, actives raise or lower the signal. The essentials: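 Measured 24 h post-dosing in HepG2 cells transfected with multiple cis-regulated reporter units, signal being reporter mRNA induction detected by fluorescent RT-PCR with capillary electrophoresis; gain or loss fitted against DMSO.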

Assay [11] is described as follows: ATG_M_61_CIS: Attagene CIS-FACTORIAL HepG2 Assay for M61 Transcription Factor (Internal Marker) (AID 2282937). Particulars: HepG2 Attagene CIS-FACTORIAL M61 internal marker reporter; actives raise or lower the signal. The essentials:
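HepG2 cells transiently transfected with multiplexed cis-promoter reporter units reporting endogenous transcription factor activity, measured 24 h after dosing. Reporter mRNA quantified by RT-PCR and capillary electrophoresis; bidirectional fit against DMSO baseline.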

Assay [12] can be described thus: ATG_M_19_CIS: Attagene CIS-FACTORIAL HepG2 Assay for M19 Transcription Factor (Internal Marker) (AID 2282939). Particulars: HepG2 Attagene CIS-FACTORIAL M19 internal marker reporter; actives raise or lower the signal. The essentials: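 Signals come from fluorescence of labelled reporter-specific PCR fragments resolved by capillary electrophoresis, following 24 h treatment of HepG2 cells transfected with cis-promoter reporter units; activity was fitted in both directions relative to DMSO.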

The nature of assay [13]: ATG_ERE_CIS: Attagene CIS-FACTORIAL HepG2 Assay for Estrogen Response Element (ERE) (AID 2282940). Particulars: HepG2 ERE cis-reporter, Attagene RNA transcript; actives raise or lower the signal. Put shortly: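 Fluorescence of capillary-separated, FAM-labelled reporter cDNA fragments indicates reporter mRNA levels in HepG2 cells exposed to chemicals for 24 h. Transient transfection with cis-regulated units; data fitted in both directions against DMSO.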

Assay [14] in a line: ATG_Ets_CIS: Attagene CIS-FACTORIAL HepG2 Assay for human Erythroblast Transformation Specific (ETS) (AID 2282941). Particulars: HepG2 ETS cis-reporter transcription, actives raise or lower the signal. Put shortly:
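Multiplexed reporter transcript profiling: HepG2, 24 h treatment, total RNA to cDNA, PCR, 6-FAM labelling, HpaI cut, capillary electrophoresis. Gain- or loss-of-signal fitted against DMSO.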

Assay [15] concerns the target Hepatocyte nuclear factor 3-beta (Homo sapiens) (UniProt Q9Y261). The assay can be described thus: ATG_FoxA2_CIS: Attagene CIS-FACTORIAL HepG2 Assay for human Forkhead box A2 (FOXA2) (AID 2282942). Particulars: HepG2 cis-reporter transcription factor activity, 24 h; actives raise or lower the signal. Put shortly: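 HepG2 transiently transfected with a multiplexed cis-promoter reporter library read endogenous FOXA2 activity. After 24 h compound exposure, reporter mRNA was quantified by RT-PCR, HpaI digestion and capillary electrophoresis. Bidirectional fit against DMSO.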

A short description of assay [16]: ATG_FoxO_CIS: Attagene CIS-FACTORIAL HepG2 Assay for human Forkhead box O (FoxO) (AID 2282943). Particulars: HepG2 Attagene cis-reporter, FoxO element, mRNA; actives raise or lower the signal. The essentials: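 Values reflect reporter mRNA induction or loss in HepG2 cells 24 h post-dosing, fitted bidirectionally with DMSO as negative control and baseline. Detection used RT-PCR and fluorescence capillary electrophoresis.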

Assay [17] in a line: ATG_GATA_CIS: Attagene CIS-FACTORIAL HepG2 Assay for human GATA Binding Protein (AID 2282944). Particulars: HepG2 GATA cis-element reporter, Attagene multiplex mRNA; actives raise or lower the signal. The essentials: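 After transfecting HepG2 cells with multiple cis-regulated reporter units, chemicals are dosed for 24 h; isolated RNA undergoes RT-PCR and fluorescent labeling before capillary electrophoresis, with activity expressed against DMSO.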

Assay [18] can be described thus: ATG_GLI_CIS: Attagene CIS-FACTORIAL HepG2 Assay for human Zinc Finger Protein GLI1 (AID 2282945). Particulars: HepG2, Attagene cis-factorial reporter mRNA, GLI element; actives raise or lower the signal. The essentials:
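HepG2 cells transiently transfected with cis-promoter multiplexed reporter units report endogenous transcription factor activity. After 24 h chemical exposure, reporter mRNA was quantified by RT-PCR, 6-FAM labelling, HpaI digestion and capillary electrophoresis, with bidirectional fitting against DMSO.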

A short description of assay [19]: ATG_EGR_CIS: Attagene CIS-FACTORIAL HepG2 Assay for human Early Growth Response 1 (EGR1) (AID 2282938). Particulars: HepG2 Attagene CIS-FACTORIAL EGR reporter mRNA; actives raise or lower the signal. The essentials: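 HepG2 cells transiently transfected with cis-element-driven multiplexed reporter units, dosed for 24 h. EGR1-element reporter mRNA quantified by RT-PCR, 6-FAM labelling, HpaI digestion and capillary electrophoresis; bidirectional fit versus DMSO.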

Results on four compounds are retold here after PubChem BioAssay (EPA / NIEHS).

Values joined by “and” are separate entries in the source; they are usually repeats but may differ in a detail not shown here. Equal values may be shown once. Some structures have more than one record in an assay (separate samples or runs), and their calls can disagree. Active and inactive are the calls of the source. The calls were made as follows: active = hit-call score of the fitted dose curve at least 0.9, where 1 is the maximum; inactive = score below 0.9.

The AC50 is the concentration at which the activity in the assay is half-maximal.

Chain of Retinoic acid receptor alpha (Homo sapiens) (P10276 whole entry, looked up): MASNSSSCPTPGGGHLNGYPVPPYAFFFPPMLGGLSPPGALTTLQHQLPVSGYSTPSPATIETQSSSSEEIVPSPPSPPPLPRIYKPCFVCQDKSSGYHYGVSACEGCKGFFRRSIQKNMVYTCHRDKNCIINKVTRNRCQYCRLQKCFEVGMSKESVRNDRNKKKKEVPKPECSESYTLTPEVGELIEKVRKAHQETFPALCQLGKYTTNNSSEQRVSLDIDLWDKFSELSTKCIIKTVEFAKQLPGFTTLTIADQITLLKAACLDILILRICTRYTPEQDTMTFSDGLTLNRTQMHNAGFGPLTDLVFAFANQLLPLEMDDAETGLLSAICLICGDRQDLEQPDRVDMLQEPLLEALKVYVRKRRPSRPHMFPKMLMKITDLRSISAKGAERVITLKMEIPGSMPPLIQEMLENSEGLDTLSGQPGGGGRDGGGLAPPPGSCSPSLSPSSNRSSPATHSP
Chain of CCAAT/enhancer-binding protein beta (Homo sapiens) (P17676 whole entry, looked up): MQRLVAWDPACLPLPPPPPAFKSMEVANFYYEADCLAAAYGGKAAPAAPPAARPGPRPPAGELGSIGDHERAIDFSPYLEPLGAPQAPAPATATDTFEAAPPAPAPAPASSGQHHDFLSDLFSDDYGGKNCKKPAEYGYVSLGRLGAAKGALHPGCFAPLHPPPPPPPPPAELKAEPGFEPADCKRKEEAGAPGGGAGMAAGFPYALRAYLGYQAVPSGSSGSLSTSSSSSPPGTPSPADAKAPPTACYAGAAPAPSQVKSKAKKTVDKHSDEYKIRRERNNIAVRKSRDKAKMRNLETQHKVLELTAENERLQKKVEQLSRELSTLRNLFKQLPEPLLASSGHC
Chain of Aryl hydrocarbon receptor (Homo sapiens) (P35869 whole entry, looked up): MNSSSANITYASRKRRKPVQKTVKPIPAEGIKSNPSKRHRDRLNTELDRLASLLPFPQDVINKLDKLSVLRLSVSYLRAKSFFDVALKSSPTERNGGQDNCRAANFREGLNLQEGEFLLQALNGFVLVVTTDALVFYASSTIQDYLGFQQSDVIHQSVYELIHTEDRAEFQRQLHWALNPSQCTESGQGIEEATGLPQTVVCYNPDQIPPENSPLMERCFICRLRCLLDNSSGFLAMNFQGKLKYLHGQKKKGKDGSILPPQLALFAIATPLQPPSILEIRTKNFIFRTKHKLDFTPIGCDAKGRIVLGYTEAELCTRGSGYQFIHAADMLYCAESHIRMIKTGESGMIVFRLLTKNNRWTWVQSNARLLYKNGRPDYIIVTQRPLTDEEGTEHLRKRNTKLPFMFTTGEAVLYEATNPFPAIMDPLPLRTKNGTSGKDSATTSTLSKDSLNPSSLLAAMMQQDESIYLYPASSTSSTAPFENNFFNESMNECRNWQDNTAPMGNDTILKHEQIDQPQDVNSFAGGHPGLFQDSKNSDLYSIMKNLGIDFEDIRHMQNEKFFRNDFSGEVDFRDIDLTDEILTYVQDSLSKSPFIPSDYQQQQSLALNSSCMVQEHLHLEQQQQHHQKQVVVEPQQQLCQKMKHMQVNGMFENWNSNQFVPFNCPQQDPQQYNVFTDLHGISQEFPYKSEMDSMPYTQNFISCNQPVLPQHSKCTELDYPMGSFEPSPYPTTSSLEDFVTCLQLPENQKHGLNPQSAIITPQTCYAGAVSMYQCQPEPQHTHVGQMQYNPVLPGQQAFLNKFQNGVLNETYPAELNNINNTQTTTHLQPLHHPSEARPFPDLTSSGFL
Chain of Hepatocyte nuclear factor 3-beta (Homo sapiens) (Q9Y261 whole entry, looked up): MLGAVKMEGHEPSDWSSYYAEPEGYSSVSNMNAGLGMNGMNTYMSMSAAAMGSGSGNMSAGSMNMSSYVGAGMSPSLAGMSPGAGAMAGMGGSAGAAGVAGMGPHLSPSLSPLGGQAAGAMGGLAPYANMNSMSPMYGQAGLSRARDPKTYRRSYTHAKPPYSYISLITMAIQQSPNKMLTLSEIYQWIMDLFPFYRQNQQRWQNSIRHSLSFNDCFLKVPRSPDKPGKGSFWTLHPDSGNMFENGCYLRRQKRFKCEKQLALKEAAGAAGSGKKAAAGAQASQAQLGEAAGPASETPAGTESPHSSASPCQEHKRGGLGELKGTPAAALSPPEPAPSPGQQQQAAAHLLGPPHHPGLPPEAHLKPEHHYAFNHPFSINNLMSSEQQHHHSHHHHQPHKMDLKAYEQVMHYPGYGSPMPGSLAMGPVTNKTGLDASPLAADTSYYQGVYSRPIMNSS

Take `CN(C)C(=O)C1(N2CCCCC2)CCN(CC[C@@]2(c3ccc(Cl)c(Cl)c3)CN(C(=O)c3ccccc3)CCO2)CC1`: the compound was classed as inactive in assay [1], in assay [2], in assay [3], in assay [4], in [5] and in assay [7]. Moreover, the result in [8], in [9], in assay [10], in assay [11], in [12] and in [13] was inactive. The outcome in [14], in [15], in [16], in assay [17] and in assay [18] was inactive. Also, the concentration at half-maximal activity (AC50) in assay [6] was 463 nM (active).
Take `O=C1CCC(C2CCCCC2)CC1`: the compound was called inactive in assay [1], in assay [2], in assay [3], in [4], in assay [5] and in [7]. Further, the compound was called inactive in assay [8], in assay [9], in assay [10], in assay [11], in assay [19] and in assay [12]. Also, the compound was classed as inactive in [14], in assay [15], in assay [16], in assay [17] and in assay [18]. For the same compound, the AC50 was 100 µM (active) and 39.3 µM (active) in [3]; 164 µM (active) and 171 µM (active) and 160 µM (active) in [4]; 133 µM (active) [middle of 4 runs] in [6]; 163 µM (active) in [7]; 147 µM (active) and 156 µM (active) in assay [8]; 185 µM (active) in assay [10]. For the same compound, the AC50 was 130 µM (active) in assay [19], 131 µM (active) in [14] and 187 µM (active) in assay [17].
For `Cc1cn([C@H]2C[C@H](N=[N+]=[N-])[C@@H](CO)O2)c(=O)[nH]c1=O`, the result in assay [1], in [2], in assay [4], in assay [5], in assay [6] and in assay [7] was inactive. The call in assay [8], in assay [9], in [10], in [11], in assay [19] and in assay [12] was inactive. In addition, the result in assay [13], in assay [14], in assay [15], in assay [16], in [17] and in assay [18] was inactive. The half-maximal activity concentration (AC50) in assay [3] is 27.4 µM (active).
For the compound `CN(C)c1ccc(C(=C2C=CC(=[N+](C)C)C=C2)c2ccc(N(C)C)cc2)cc1`, the compound was called inactive in assay [1], in assay [3], in assay [5], in [7], in [8] and in assay [11]. In addition, the result in assay [12], in assay [14], in [15], in assay [16], in [17] and in [18] was inactive. The concentration at half-maximal activity (AC50) in [2] was 4.56 µM (active); in [4], 2.86 µM (active); in assay [6], 2230 nM (active); in assay [9], 2.58 µM (active); in assay [10] it was 2.88 µM (active); in [19] it was 2.23 µM (active). In addition, in assay [13], the concentration at half-maximal activity (AC50) is 1.01 µM (active).
